Among all 5,500 compounds or so, about 2,000 (36%) were called active. Not shown: some 18% with an inconclusive outcome. Cut-off read from the data, not from the text of the source: active = normalized growth mostly below about 0.91 (no sharp cut-off); inconclusive = no clear call, values can overlap the other calls; inactive = mostly above about 0.92. Some of the results follow.
Experiment: chemical genetic growth profiling, strain panel (AID 1159580);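 note: tested at 20 µM; growth read once vehicle control cultures reached saturation at 30 °C; 1 = growth at the plate median or of vehicle wells; lower values mean less growth of the strain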
Conditions: S. cerevisiae deletion strains, growth OD
[1] = locus YHR030C, strain SLT2, hits give low values

Measured: normalized growth

Cc1cc(OC(=O)N2CCCCC2)c(C(C)C)cc1[N+](C)(C)C
inactive: locus YAL021C, strain ccr4, hits give low values 0.994 | locus YAL026C, strain drs2, hits give low values 1.03 | locus YAL030W, strain snc1, hits give low values 1.01 | locus YBL061C, strain skt5, hits give low values 1.01 | locus YBR009C, strain hhf1, hits give low values 0.992 | locus YBR023C, strain chs3, hits give low values 1.01 | locus YBR171W, strain sec66, hits give low values 1.01 | locus YBR231C, strain swc5, hits give low values 1.02 | locus YBR279W, strain paf1, hits give low values 1.01 | locus YCL011C, strain gbp2, hits give low values 0.998 | locus YCL016C, strain dcc1, hits give low values 0.987 | locus YCL069W, strain vba3, hits give low values 1 | locus YCR088W, strain abp1, hits give low values 1.01 | locus YDL005C, strain med2, hits give low values 1.02 | locus YDL040C, strain nat1, hits give low values 1.01 | locus YDR001C, strain nth1, hits give low values 1.01 | locus YDR069C, strain doa4, hits give low values 1.03 | locus YDR137W, strain rgp1, hits give low values 1.03 | locus YDR159W, strain sac3, hits give low values 1.06 | locus YDR195W, strain ref2 0.997 | locus YDR297W, strain sur2, hits give low values 1.01 | locus YDR334W, strain swr1, hits give low values 1 | locus YDR335W, strain msn5, hits give low values 1.01 | locus YDR392W, strain spt3, hits give low values 0.995 | locus YEL003W, strain gim4, hits give low values 1.01 | locus YEL037C, strain rad23, hits give low values 1 | locus YEL061C, strain CIN8 (second series), hits give low values 1.01 | locus YER015W, strain faa2, hits give low values 1 | locus YER016W, strain bim1, hits give low values 1.01 | locus YER111C, strain swi4, hits give low values 1.01 | locus YER155C, strain BEM2 (second series), hits give low values 0.998 | locus YFR010W, strain ubp6, hits give low values 1.02 | locus YGL167C, strain pmr1, hits give low values 1.01 | locus YGL173C, strain kem1, hits give low values 1.02 | locus YGL227W, strain vid30, hits give low values 0.999 | locus YGL240W, strain doc1, hits give low values 1.02 | locus YGL253W, strain hxk2, hits give low values 1.01 | locus YHR013C, strain ard1, hits give low values 0.995 | locus YHR027C, strain rpn1, hits give low values 1.01 | [1] 1 | locus YHR079C, strain IRE1, hits give low values 1.01 | locus YHR142W, strain chs7, hits give low values 0.986 | locus YJL092W, strain hpr5, hits give low values 1.01 | locus YJL095W, strain BCK1 (second series), hits give low values 1 | locus YJL095W, strain BCK1, hits give low values 1.01 | locus YJL115W, strain asf1, hits give low values 1.02 | locus YJL129C, strain trk1, hits give low values 1.03 | locus YJL154C, strain vps35, hits give low values 1.01 | locus YJL164C, strain tpk1, hits give low values 1 | locus YJL166W, strain qcr8, hits give low values 1.05 | locus YJR066W, strain TOR1, hits give low values 0.911 | locus YKL160W, strain elf1, hits give low values 0.988 | locus YKR026C, strain gcn3, hits give low values 1 | locus YKR091W, strain srl3, hits give low values 1 | locus YLL001W, strain dnm1, hits give low values 1 | locus YLL026W, hits give low values 1.03 | locus YLL041C, strain sdh2, hits give low values 1.03 | locus YLR027C, strain aat2, hits give low values 1.01 | locus YLR113W, strain HOG1, hits give low values 1 | locus YLR221C, strain rsa3, hits give low values 1.01 | locus YLR258W, strain gsy2, hits give low values 0.987 | locus YLR262C, strain YPT6 (second series), hits give low values 1.03 | locus YLR320W, strain mms22, hits give low values 1.02 | locus YLR342W, strain FKS1, hits give low values 1.01 | locus YLR357W, strain rsc2, hits give low values 1.06 | locus YLR370C, strain arc18, hits give low values 0.989 | locus YLR384C, strain iki3, hits give low values 0.999 | locus YML120C, strain ndi1, hits give low values 1 | locus YMR058W, strain fet3, hits give low values 1.02 | locus YMR125W, strain sto1, hits give low values 1.01 | locus YMR129W, hits give low values 1.01 | locus YMR205C, strain PFK2, hits give low values 1.02 | locus YMR231W, strain pep5, hits give low values 1.01 | locus YNL071W, strain lat1, hits give low values 1.01 | locus YNL183C, strain NPR1, hits give low values 0.949 | locus YNL209W, strain ssb2, hits give low values 1 | locus YNL248C, strain rpa49, hits give low values 1.02 | locus YNL322C, strain KRE1 (second series), hits give low values 1 | locus YNR049C, strain mso1, hits give low values 1.01 | locus YOR001W, strain rrp6, hits give low values 1.04 | locus YOR070C, strain gyp1, hits give low values 1 | locus YOR080W, strain dia2, hits give low values 1.01 | locus YOR083W, strain WHI5, hits give low values 0.975 | locus YOR106W, strain vam3, hits give low values 0.99 | locus YOR231W, strain MKK1, hits give low values 0.999 | locus YOR265W, strain rbl2, hits give low values 0.98 | locus YOR270C, strain vph1, hits give low values 1.08 | locus YOR290C, strain snf2, hits give low values 0.988 | locus YPL051W, strain arl3, hits give low values 1.01 | locus YPL078C, strain atp4, hits give low values 0.99 | locus YPL106C, strain sse1, hits give low values 1.01 | locus YPL240C, strain hsp82, hits give low values 1.01 | locus YPL256C, strain CLN2, hits give low values 0.978

Cc1nn(-c2ccccc2)nc1C(=O)NC(=O)N1CCCC1
inactive: locus YAL013W, strain DEP1, hits give low values 0.992 | locus YBR229C, strain ROT2, hits give low values 0.983 | locus YDL101C, strain DUN1, hits give low values 0.949 | locus YDL134C, strain PPH21, hits give low values 1.01 | locus YDR150W, strain NUM1, hits give low values 0.871 | locus YEL061C, strain CIN8, hits give low values 1.02 | locus YGR078C, strain PAC10, hits give low values 0.964 | [1] 0.94 | locus YHR087W, strain rtc3, hits give low values 1.03 | locus YJR043C, strain POL32, hits give low values 0.977 | locus YJR075W, strain HOC1, hits give low values 0.995 | locus YLR039C, strain RIC1, hits give low values 0.998 | locus YLR058C, strain SHM2 (second series), hits give low values 0.997 | locus YLR085C, strain ARP6, hits give low values 1.02 | locus YLR262C, strain YPT6, hits give low values 1.02 | locus YML094W, strain GIM5, hits give low values 1.02 | locus YMR219W, strain ESC1, hits give low values 0.997 | locus YMR263W, strain SAP30, hits give low values 0.987 | locus YMR307W, strain GAS1, hits give low values 0.927 | locus YNL128W, strain TEP1, hits give low values 0.991 | locus YNL153C, strain GIM3, hits give low values 0.986 | locus YNL298W, strain CLA4 (second series), hits give low values 1.01 | locus YNL322C, strain KRE1, hits give low values 0.995 | locus YNR030W, strain Alg12, hits give low values 1 | locus YOL006C, strain TOP1, hits give low values 0.955 | locus YPL055C, strain LGE1, hits give low values 1 | locus YPL241C, strain CIN2, hits give low values 0.965 | locus YPR135W, strain CTF4, hits give low values 0.949
